Here are results for five compounds from PubChem BioAssay (NCATS).

Results filed as inconclusive are left out. Calls of active or inactive are those of the source. Unless noted, calls follow the shape of the dose curve; as a rule, active = well fitted curve in the direction sought with a large enough effect; inconclusive = small, poorly fitted or top-dose-only effect, or another doubt; inactive = no such curve, though single readings can be large; an effect the other way counts as inactive or inconclusive. Some results are limits rather than exact numbers.

The target in experiment [1] is Lysosomal acid glucosylceramidase (Homo sapiens) (UniProt P04062). Description: Glucocerebrosidase-p2 (AID 348; in the data active = potency below about 10 µM; also: potency is read from the fitted curve at half-maximal effect). The conditions noted are these: purified GBA, blue fluorogenic substrate, 40 min. The gist of the method: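 Normal human glucocerebrosidase (0.2 nM) with blue fluorogenic substrate (80 uM final) in citrate/phosphate pH 5.9 with 10mM sodium taurocholate, 0.01% tween-20; 40 min RT, NaOH/glycine stop; fluorescence Ex 365/Em 440; AC50 from a titration from 0.6 nM upwards.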
Sequence of Lysosomal acid glucosylceramidase (Homo sapiens) (P04062 whole entry, looked up): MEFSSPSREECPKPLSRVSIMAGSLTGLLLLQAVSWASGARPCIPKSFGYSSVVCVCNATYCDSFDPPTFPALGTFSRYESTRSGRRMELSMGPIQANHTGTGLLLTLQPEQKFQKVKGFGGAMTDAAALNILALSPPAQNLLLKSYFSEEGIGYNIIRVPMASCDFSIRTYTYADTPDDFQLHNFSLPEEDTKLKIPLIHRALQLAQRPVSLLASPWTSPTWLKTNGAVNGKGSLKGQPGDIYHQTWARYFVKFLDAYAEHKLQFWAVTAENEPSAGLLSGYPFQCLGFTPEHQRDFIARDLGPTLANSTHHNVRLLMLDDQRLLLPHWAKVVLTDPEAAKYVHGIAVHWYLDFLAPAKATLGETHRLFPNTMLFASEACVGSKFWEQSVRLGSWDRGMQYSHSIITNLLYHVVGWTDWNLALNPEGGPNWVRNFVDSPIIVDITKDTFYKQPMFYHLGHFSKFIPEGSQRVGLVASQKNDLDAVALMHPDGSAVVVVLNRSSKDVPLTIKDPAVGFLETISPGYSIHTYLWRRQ

The nature of experiment [2]: AP1 Signaling Pathway (AID 357; active = well fitted curve in either direction with a large enough effect, not every such curve was filed as active;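 also: ME-180 reporter cells stimulated with EGF at its EC50 level; % is scaled to controls: 0 for no effect and ±100 for the full control effect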). The note with it: ME-180 AP-1-bla reporter, EGF-induced, beta-lactamase ratio, 5 h; at 7.69 µM (top of the series) unless noted. The gist of the method:
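AP-1-bla ME-180 cells, Opti-MEM + 0.5% dialyzed FBS, plated overnight 37 °C. Cpd titration + EC50 EGF, 5 h 37 °C. CCF4 2.5 h RT; ex 405, em 460/530 ratio → %activity, AC50.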

Experiment [3] deals with Cytochrome P450 1A2 (Homo sapiens) (UniProt P05177). Description: p450-cyp1a2 (AID 410; calls by dose curve; also: potency is read from the fitted curve at half-maximal effect). The conditions noted are these: recombinant CYP1A2, luciferin-ME demethylation, luminescence; series mostly up to 57 µM. The gist of the method: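 Read-out is luminescence from luciferin produced by CYP1A2 demethylation of Luciferin-ME (100uM, at Km). Detection reagent stopped the 60 min NADPH-dependent reaction; signals were normalized to 57 uM furafylline.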
Sequence of Cytochrome P450 1A2 (Homo sapiens) (P05177 whole entry, looked up): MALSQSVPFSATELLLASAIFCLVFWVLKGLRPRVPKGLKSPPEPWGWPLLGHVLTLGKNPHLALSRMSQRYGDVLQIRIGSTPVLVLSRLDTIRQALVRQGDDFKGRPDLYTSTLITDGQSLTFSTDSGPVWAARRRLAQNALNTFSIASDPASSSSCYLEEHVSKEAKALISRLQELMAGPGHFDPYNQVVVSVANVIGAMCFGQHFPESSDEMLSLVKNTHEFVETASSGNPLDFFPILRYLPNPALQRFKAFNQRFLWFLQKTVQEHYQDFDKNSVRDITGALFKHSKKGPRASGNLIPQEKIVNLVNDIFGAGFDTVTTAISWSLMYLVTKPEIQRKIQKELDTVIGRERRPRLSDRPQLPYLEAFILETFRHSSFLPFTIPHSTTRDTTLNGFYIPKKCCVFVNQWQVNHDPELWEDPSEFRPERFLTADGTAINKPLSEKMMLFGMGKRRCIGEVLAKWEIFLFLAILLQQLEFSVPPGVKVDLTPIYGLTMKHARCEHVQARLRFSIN

The nature of experiment [4]: NFAT Signaling Pathway (AID 444; active = well fitted curve in either direction with a large enough effect, not every such curve was filed as active;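 also: carbachol stimulus at about its EC50 of 1 µM final; % is scaled to controls: 0 for no effect and ±100 for the full control effect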). The conditions noted are these: Jurkat NFAT-bla M1, carbachol, beta-lactamase ratio, 5 h; at 7.69 µM (top of the series) unless noted. The gist of the method: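 Jurkat cells carrying an NFAT-driven β-lactamase reporter and co-transfected muscarinic M1 receptor were treated with compound plus carbachol (1 uM final, an EC50 level) for 5 h at 37 °C. CCF4 loading followed for 1 h at RT; 460/530 nm ratio gave %activity.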

Experiment [5] is described as follows: Stat Signaling Pathway (AID 446; active = well fitted curve in either direction with a large enough effect, not every such curve was filed as active;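 also: ME-180 cervical cancer cells given 40 pM IL-6 alongside compound; SIE-controlled beta-lactamase reporter measured as 460/530 nm FRET emission ratio; % is scaled to controls: 0 for no effect and ±100 for the full control effect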). The conditions noted are these: ME-180 SIE beta-lactamase reporter, IL-6 stimulated, 5 h; at 7.69 µM (top of the series) unless noted. Put shortly: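 Overnight-plated ME-180 cells bearing a STAT Inducible Element beta-lactamase reporter; 5 h co-exposure to compound and 40 pM IL-6; values normalized to 300 pM IL-6 and 125 nM JAK inhibitor controls.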

Experiment [6] has as its target Glucocorticoid receptor (Homo sapiens) (UniProt P04150). Description: GR-GFP Redistribution (AID 450;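 active = compounds whose dose series gives a full or clear partial fitted curve of increased nuclear translocation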; also: potency is read from the fitted curve at half-maximal effect). The conditions noted are these: U2OS GR-GFP nuclear translocation, laser cytometry, 2 h.
The target is the same in experiment [7]. Description: GR-EFC Redistribution (AID 451; calls by dose curve; also: potency is read from the fitted curve at half-maximal effect). The note with it: CHO-K1 GR-EFC translocation, beta-gal luminescence, 2 h. The gist of the method:
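CHO-K1 cells stably expressing nuclear-localized β-gal enzyme acceptor and GR fused C-terminally to the enzyme donor fragment; ligand-driven nuclear translocation restores β-gal by complementation. Compounds titrated up to 46 uM final, 2 h at 37 °C; luminescence read.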

For experiment [8], the target named is Mitogen-activated protein kinase 10 (Mus musculus) (UniProt Q61831). Description: JNK3 AlphaScreen Assay (AID 530; active = well fitted curve in either direction with a large enough effect, not every such curve was filed as active;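 also: kinase came from lysate of stimulated human HepG2 cells; % is scaled to controls: 0 for no effect and ±100 for the full control effect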). The conditions noted are these: JNK3 lysate, c-Jun phosphorylation; series mostly up to 57.1 µM. The gist of the method: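 Biotinylated GST-cJun(1-79) served as substrate for JNK3 in HepG2 lysates stimulated with IL-1beta and TNF-alpha. ATP was 10 uM final, pH 7.6. Ser73 phosphorylation was quantified by AlphaScreen (680 nm excitation).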

Experiment [9] has as its target 3',5'-cyclic-AMP phosphodiesterase 4B (Homo sapiens) (UniProt Q07343). Briefly: qHTS Assay for Inhibitors of PDE-IV (AID 607; active = well fitted activation curve with a large enough effect in the main read-out, with a control signal flat, not every such curve was filed as active; also: % of control where 0% means no effect). The note with it: HEK293 ACTOne CNG channel cells, membrane potential fluorescence; series mostly up to 22.9 µM. Put shortly:
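Live HEK293 cells with a modified cyclic nucleotide-gated (CNG) channel report intracellular cAMP via membrane-potential dye fluorescence (ex 535/em 590 nm). Endogenous PDE-IV was targeted. Compounds were tested at up to 22.9 uM final; RO 20-1724 100 uM served as control.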

In experiment [10] the target is Cytochrome P450 3A4 (Homo sapiens) (UniProt P08684). Description: qHTS Assay for Inhibitors and Substrates of Cytochrome P450 3A4 (AID 884). Also: potency is read from the fitted curve at half-maximal effect; nearly all actives have a fitted effect of over 50% in size. The conditions noted are these: recombinant CYP3A4, Luciferin-PPXE luminescence; series mostly up to 57.1 µM. Put shortly:
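Luminescent readout of luciferin produced by CYP3A4 (20 nM) dealkylation of Luciferin-PPXE, 25 uM (its KM). NADPH-driven reaction ran 60 min at RT after 10 min compound preincubation; data scaled to 57 uM ketoconazole as 100% inhibition.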
On the technique in general: Quantitative high-throughput screening tests each substance at several concentrations.

The target is the same in experiment [11]. Description: qHTS Assay for Activators of Cytochrome P450 3A4 (AID 885). Also: nearly all actives have a fitted effect of over 65% in size. The conditions noted are these: recombinant CYP3A4, Luciferin-PPXE luminescence, 60 min; series mostly up to 57.1 µM. The gist of the method:
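Using 20nM recombinant human CYP3A4 in potassium phosphate (200mM), substrate Luciferin-PPXE at 25uM, luminescent luciferin detection followed a 60-min RT NADPH reaction; data scaled to 57 uM ketoconazole.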

In experiment [12] the target is Cytochrome P450 2C19 (Homo sapiens) (UniProt P33261). Briefly: qHTS Assay for Inhibitors and Substrates of Cytochrome P450 2C19 (AID 899). Also: potency is read from the fitted curve at half-maximal effect; nearly all actives have a fitted effect of over 60% in size. The conditions noted are these: recombinant CYP2C19, luciferin-H EGE luminescence; series mostly up to 57.1 µM. The gist of the method: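 In 50mM KPO4, the reaction held 5nM enzyme and KM-level (10uM) Luciferin-H EGE; it ran 60 min at 37C after NADPH regeneration and a 10 min compound preincubation. Luminescence values were scaled to 57uM ketoconazole as complete inhibition.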
Sequence of Cytochrome P450 2C19 (Homo sapiens) (P33261 whole entry, looked up): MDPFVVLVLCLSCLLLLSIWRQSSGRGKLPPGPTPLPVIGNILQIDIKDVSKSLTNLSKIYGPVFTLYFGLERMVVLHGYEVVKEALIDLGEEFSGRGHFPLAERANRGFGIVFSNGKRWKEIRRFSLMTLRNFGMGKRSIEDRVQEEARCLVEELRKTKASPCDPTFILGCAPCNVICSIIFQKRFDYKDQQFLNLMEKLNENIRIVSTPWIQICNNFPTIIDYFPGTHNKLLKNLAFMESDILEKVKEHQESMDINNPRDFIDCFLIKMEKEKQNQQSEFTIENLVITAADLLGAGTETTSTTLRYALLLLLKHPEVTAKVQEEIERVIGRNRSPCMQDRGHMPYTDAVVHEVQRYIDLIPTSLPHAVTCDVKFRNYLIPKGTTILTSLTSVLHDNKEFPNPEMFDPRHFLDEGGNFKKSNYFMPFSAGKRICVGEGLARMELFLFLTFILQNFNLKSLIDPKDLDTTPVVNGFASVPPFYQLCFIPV

Experiment [13] can be described thus: qHTS Assay for Lipid Storage Modulators (AID 1519; calls by dose curve). The conditions noted are these: Drosophila S3 cells, BODIPY lipid droplet/cell ratio, laser cytometry, cells loaded with oleic acid; for activity change, negative = inhibition: at 57.5 µM (top of the series). The gist of the method:
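Cells seeded at 5,000 per well were treated with compounds over a concentration series and loaded with oleic acid (400 uM, as added). Lipid droplet fluorescence (488 nm excitation, 500-530 nm channel) was read by laser-scanning cytometry and normalized to 20 uM Triacsin C.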

Experiment [14] addresses Dual specificity protein kinase CLK4 (Homo sapiens) (UniProt Q9HAZ1). Briefly: qHTS Assay for Inhibitors of CDC-like Kinase 4 (Kinase-Glo Assay) (AID 1770). Also: nearly all actives have a fitted effect of over 65% in size. Also: potency is read from the fitted curve at half-maximal effect. The conditions noted are these: recombinant Clk4, Kinase-Glo ATP depletion luminescence; series mostly up to 66.7 µM. Put shortly: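 Inhibition was judged from remaining ATP, measured by Ultra-Glo luciferase bioluminescence after Clk4 (25 nM) had acted on RS peptide at 1 uM ATP for 4.5 hours, room temperature.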

The target is the same in experiment [15]. Description: qHTS Assay for Inhibitors of CDC-like Kinase 4 (ADP-FP Assay) (AID 1795).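 Also: recombinant human CLK4 phosphorylating RS repeat peptide at 1 µM ATP; % is scaled to controls: 0 for no effect and ±100 for the full control effect; nearly all actives have a fitted effect of over 60% in size.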 The note with it: Transcreener ADP fluorescence polarization; series mostly up to 50 µM. The gist of the method: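 Inhibition of ADP formation by 6.25 nM Clk4 is measured using 1 uM ATP and 100 uM RS repeat peptide over one hour. Produced ADP displaces a fluorescent tracer from antibody, lowering polarization.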

Experiment [16] addresses Ubiquitin carboxyl-terminal hydrolase 1 (Homo sapiens) (UniProt O94782). Description: Inhibitors of USP1/UAF1: Pilot qHTS (AID 504865).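 Also: rhodamine fluorescence freed from ubiquitin-rhodamine substrate followed over time; top concentration of the series differs between compounds; % is scaled to controls: 0 for no effect and ±100 for the full control effect; nearly all actives have a fitted effect of over 35% in size.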 The conditions noted are these: purified USP1/UAF1, Ub-rhodamine cleavage fluorescence; series mostly up to 54.9 µM. Put shortly: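 Kinetic fluorescence assay: 1nM USP1/UAF1, 15 min compound preincubation, then 150nM Ub-Rho; 480/540 nm.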

Experiment [17] can be described thus: Primary qHTS for small molecule stabilizers of the endoplasmic reticulum resident proteome: Secreted ER Calcium Modulated Protein (SERCaMP) assay (AID 1508630). Also: % is scaled to controls: 0 for no effect and ±100 for the full control effect. The note with it: SH-SY5Y GLuc-SERCaMP (Gaussia luciferase released on ER calcium loss) secretion, thapsigargin, luminescence; series mostly up to 38.4 µM. Put shortly: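 The SH-SY5Y reporter protocol was run at 3 concentrations up to 38.3 uM (primary) or 11 concentrations (follow-up): 16 h compound, 100 nM thapsigargin for 4 h, then extracellular luciferase luminescence.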

The target in experiment [18] is Dual specificity protein kinase CLK4 (Homo sapiens) (UniProt Q9HAZ1). Briefly: qHTS Assay for Inhibitors of CDC-like Kinase 4 (ADP-Glo Assay) (AID 1771). Also: % is scaled to controls: 0 for no effect and ±100 for the full control effect; nearly all actives have a fitted effect of over 70% in size. The conditions noted are these: recombinant CLK4, ADP-Glo luminescence; series mostly up to 80 µM. The gist of the method:
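In this ADP-Glo format, 1 uM ATP and 100 uM RS peptide served as substrates for 25 nM Clk4 in Mg2+/EGTA/DTT/Triton buffer; reactions ran 1 hr at room temperature before luminescent ADP quantification.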

Experiment [19] in a line: qHTS Assay for Identification of Small Molecule Agonists for Hypoxia Response Element Signaling Pathway (AID 914; active = well fitted activation curve with a large enough effect in the signal ratio, with a control signal flat, not every such curve was filed as active; the % refers to the signal ratio; also: % of control where 0% means no effect). The conditions noted are these: ME-180 (cervical carcinoma) HRE-bla reporter, beta-lactamase ratio, CoCl2, 17 h; activation: stronger effect = higher value. The gist of the method:
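Positive modulation of EC50 CoCl2-induced hypoxia response element signaling is measured in ME-180 cells with a beta-lactamase reporter. Compounds are titrated, incubation runs 17 hours, and %Activity derives from the blue/green ratio.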

The mark [20] stands for this setting: measured here: cell count channel max response.
Setting [21] is: measured here: lipid channel max response.

Sequence of Ubiquitin carboxyl-terminal hydrolase 1 (Homo sapiens) (O94782 whole entry, looked up): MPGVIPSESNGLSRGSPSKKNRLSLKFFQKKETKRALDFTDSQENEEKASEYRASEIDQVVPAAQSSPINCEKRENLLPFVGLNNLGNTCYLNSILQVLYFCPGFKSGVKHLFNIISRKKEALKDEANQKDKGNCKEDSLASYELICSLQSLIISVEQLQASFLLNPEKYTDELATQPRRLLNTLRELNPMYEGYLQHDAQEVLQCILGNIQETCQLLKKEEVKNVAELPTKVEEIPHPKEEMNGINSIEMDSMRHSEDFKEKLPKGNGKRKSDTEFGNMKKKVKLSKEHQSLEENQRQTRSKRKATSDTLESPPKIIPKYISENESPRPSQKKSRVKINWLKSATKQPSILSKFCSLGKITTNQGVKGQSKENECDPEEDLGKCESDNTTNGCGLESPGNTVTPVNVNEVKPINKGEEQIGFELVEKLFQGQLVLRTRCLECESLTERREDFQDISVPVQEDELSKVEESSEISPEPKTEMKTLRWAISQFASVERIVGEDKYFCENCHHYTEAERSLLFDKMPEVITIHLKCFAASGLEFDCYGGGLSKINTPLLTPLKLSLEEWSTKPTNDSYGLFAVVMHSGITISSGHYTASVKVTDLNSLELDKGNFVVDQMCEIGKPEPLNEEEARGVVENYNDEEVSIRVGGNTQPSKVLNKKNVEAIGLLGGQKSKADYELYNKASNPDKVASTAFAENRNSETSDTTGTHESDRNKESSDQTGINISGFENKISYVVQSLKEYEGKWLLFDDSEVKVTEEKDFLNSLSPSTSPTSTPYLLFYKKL
Sequence of Glucocorticoid receptor (Homo sapiens) (P04150 whole entry, looked up): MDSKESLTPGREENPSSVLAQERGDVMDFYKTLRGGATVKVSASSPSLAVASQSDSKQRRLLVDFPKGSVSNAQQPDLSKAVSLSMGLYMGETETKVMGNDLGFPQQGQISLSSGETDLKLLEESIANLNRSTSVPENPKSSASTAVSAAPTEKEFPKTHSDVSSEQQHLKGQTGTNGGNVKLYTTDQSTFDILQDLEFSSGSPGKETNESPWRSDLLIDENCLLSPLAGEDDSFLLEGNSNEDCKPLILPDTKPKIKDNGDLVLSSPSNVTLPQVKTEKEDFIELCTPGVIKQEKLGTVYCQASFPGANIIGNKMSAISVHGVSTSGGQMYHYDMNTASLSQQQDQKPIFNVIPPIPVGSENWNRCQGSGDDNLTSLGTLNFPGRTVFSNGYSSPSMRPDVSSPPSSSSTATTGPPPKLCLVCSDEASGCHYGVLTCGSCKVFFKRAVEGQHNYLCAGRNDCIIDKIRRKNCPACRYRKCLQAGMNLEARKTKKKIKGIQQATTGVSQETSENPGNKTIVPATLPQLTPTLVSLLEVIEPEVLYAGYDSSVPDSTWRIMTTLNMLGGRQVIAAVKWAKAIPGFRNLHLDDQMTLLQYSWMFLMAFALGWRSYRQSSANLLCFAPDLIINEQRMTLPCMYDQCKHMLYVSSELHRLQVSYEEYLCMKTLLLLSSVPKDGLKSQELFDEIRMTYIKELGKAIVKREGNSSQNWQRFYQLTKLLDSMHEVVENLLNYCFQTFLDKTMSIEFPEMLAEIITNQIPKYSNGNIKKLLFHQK
Sequence of Cytochrome P450 3A4 (Homo sapiens) (P08684 whole entry, looked up): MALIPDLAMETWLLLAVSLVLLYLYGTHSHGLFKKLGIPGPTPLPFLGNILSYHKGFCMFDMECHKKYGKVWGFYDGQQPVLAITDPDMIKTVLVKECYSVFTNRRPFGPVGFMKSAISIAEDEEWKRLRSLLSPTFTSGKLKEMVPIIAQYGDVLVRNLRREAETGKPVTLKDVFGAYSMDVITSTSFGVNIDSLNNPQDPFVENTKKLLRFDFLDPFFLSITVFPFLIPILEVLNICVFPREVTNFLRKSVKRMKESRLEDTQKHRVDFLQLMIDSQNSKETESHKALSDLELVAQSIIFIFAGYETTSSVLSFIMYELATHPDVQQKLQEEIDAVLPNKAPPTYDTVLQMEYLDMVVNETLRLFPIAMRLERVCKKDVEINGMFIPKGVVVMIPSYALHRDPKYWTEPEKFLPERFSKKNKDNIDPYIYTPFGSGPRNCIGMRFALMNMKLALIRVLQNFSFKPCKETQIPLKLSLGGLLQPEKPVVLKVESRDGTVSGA
Sequence of 3',5'-cyclic-AMP phosphodiesterase 4B (Homo sapiens) (Q07343 whole entry, looked up): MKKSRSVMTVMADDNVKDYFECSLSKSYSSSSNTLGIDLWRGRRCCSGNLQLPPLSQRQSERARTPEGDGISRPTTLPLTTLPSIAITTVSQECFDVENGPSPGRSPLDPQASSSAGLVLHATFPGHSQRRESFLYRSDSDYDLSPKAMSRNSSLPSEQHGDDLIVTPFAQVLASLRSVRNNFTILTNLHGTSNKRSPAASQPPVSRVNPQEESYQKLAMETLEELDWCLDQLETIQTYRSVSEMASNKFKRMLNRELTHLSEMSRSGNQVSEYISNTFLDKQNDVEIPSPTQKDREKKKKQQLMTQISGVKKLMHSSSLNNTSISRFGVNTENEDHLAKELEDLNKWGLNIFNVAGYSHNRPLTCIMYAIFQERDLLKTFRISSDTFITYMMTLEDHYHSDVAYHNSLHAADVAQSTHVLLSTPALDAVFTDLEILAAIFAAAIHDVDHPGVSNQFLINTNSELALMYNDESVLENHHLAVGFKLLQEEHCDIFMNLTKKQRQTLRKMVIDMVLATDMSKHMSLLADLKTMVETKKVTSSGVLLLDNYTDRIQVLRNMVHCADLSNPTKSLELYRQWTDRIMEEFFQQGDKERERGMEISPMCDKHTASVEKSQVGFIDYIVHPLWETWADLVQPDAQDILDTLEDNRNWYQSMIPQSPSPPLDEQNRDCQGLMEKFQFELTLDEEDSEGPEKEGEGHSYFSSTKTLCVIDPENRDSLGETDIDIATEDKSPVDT
Sequence of Dual specificity protein kinase CLK4 (Homo sapiens) (Q9HAZ1 whole entry, looked up): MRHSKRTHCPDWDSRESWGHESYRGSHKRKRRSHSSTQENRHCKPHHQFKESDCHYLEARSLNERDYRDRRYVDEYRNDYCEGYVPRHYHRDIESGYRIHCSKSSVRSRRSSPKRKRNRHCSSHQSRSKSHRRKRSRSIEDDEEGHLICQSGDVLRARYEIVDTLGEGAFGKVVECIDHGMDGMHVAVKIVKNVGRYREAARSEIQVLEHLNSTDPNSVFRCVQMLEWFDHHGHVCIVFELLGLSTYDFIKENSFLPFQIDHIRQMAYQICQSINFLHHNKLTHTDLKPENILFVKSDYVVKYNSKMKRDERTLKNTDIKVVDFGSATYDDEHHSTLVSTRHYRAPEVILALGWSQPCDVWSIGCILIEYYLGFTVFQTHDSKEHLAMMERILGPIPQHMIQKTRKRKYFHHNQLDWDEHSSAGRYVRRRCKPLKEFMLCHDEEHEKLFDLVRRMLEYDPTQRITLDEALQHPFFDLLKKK

Consider `COc1cccc(-c2cncnc2N(C)Cc2ccco2)c1`, for which the Potency in experiment [1] is > 11.4 µM (inactive); in [3] it was 10 µM (active); in experiment [6], > 46 µM (inactive); in [7], > 46 µM (inactive); in experiment [10], 2.51 µM (active); in [12], 7.94 µM (active). Further, the figures for the activity change, negative = inhibition in [2], in experiment [4] and in experiment [13] were -8.71% (inactive), -25.9% (inactive) and 6.72% (inactive), respectively. For the same compound, in experiment [5], the activity, negative = inhibition was 7.72% (inactive). The compound was classed as inactive in [8]. For the same compound, the Potency result in [9], in experiment [11], in experiment [14], in experiment [15], in experiment [16] and in [17] was “inactive” throughout. Further, the max response in [13] (setting [20]) turned out to be 38%; in [13] (setting [21]) it was 41.1%.

Turning to `O=c1c(-c2ccc(Cl)cc2)nc2cnc(N3CCOCC3)nc2n1C[C@H]1CCCO1`, the Potency in experiment [1] is > 11.4 µM (inactive); in experiment [3], 2 µM (active); in experiment [6], > 9.22 µM (inactive); in [7], > 46 µM (inactive). Further, the activity change, negative = inhibition in experiment [2] was -9.09% (inactive); in experiment [4] it was -5.22% (inactive); in experiment [13], -4.84% (inactive). Further, the activity, negative = inhibition in [5] is -0.789% (inactive). Besides, the call in [8] was inactive. For the same compound, the results for the max response in experiment [13] (setting [20]) and in experiment [13] (setting [21]) were 4.1% and -3.15%, respectively. The Potency entry in experiment [18], in [15], in experiment [16] and in experiment [17] was “inactive” in each case.

Turning to `CN(C)Cc1ccccc1-c1nc(N(C)C)c2ccccc2n1`, the Potency in experiment [1] is > 11.4 µM (inactive); in experiment [3], 1.26 µM (active); in experiment [6], > 46 µM (inactive); in [7] it was > 46 µM (inactive). The results for the activity change, negative = inhibition in experiment [2], in experiment [4] and in [13] were 19.8% (inactive), 13.2% (inactive) and -2.91% (inactive), respectively. The activity, negative = inhibition in [5] is 28.7% (inactive). For the same compound, in experiment [8], the outcome was inactive. Further, the max response in [13] (setting [20]) worked out at 9.81%; in experiment [13] (setting [21]) it was 6.7%. In addition, the Potency result in experiment [18], in experiment [15], in experiment [16] and in [17] was “inactive” throughout.

For `COc1ccc(-n2c(=O)cnc3cnc(N4CCOCC4)nc32)cc1`, the Potency was > 11.4 µM (inactive) in experiment [1], > 9.22 µM (inactive) in experiment [6], > 46 µM (inactive) in experiment [7] and 28.2 µM (active) in experiment [14]. Further, the activity change, negative = inhibition in experiment [2] is 4.95% (inactive); in experiment [4], 1.82% (inactive); in experiment [13] it was 6.91% (inactive). In addition, in experiment [5], the activity, negative = inhibition is -10.3% (inactive). Besides, the result in experiment [8] was inactive. Besides, the Potency result in experiment [9], in experiment [16] and in experiment [17] was “inactive” throughout. Further, the max response amounted to 0.0679% in experiment [13] (setting [20]) and 8.45% in [13] (setting [21]).

`CNc1ccnc(-c2ccccc2OC)n1`: the activity change, negative = inhibition in [2] was 4.71% (inactive); in experiment [4] it was 8.86% (inactive); in experiment [13], 6.44% (inactive). Besides, the values for the Potency in experiment [3], in [6] and in experiment [7] were 5.01 µM (active), > 46 µM (inactive) and > 46 µM (inactive), respectively. The activity, negative = inhibition in [5] is 16.8% (inactive). Also, the compound was classed as inactive in [8]. The Potency entry in experiment [9], in [11], in experiment [14], in experiment [15], in [16] and in experiment [17] was “inactive” throughout. Besides, in experiment [19], the activation is 7.18% (inactive). Further, the values for the max response in experiment [13] (setting [20]) and in [13] (setting [21]) were 21.3% and 26.2%, respectively.
